# Assay results reported in ChEMBL document CHEMBL4513216, “Probing the Open Global Health Chemical Diversity Library for Multistage-Active Starting Points for Next-Generation Antimalarials” (ACS Infect Dis, 2020).
# Out of some 69,000 compounds screened, about 8,600 (12%) showed an effect of 50% or more. This excerpt belongs to a sample that is enriched for strong results.
# Test system: Plasmodium berghei
# Experiment: Screen against P. berghei liver stage (PbLuc), transformed with Luciferase, at 10uM
# Type: functional, HepG2
# Conditions: tested at 10 uM
row,SMILES,INHIBITION
1,Fc1cccc(Oc2nccnc2C2CCN(C3CCOCC3)CC2)c1,52.7%
2,Cc1cc(NCCNS(=O)(=O)c2cccc(Cl)c2)nc(C)n1,24.7%
3,Cn1ccnc1C1CCN(S(=O)(=O)c2ccc3[nH]c(=O)[nH]c3c2)CC1,62.9%
4,Fc1ccc(CN2CCC3(CC2)CCN(c2ncccn2)CC3)cc1,56.7%
5,Cc1cc(C)n(CC(C)NCc2nc(-c3cccnc3)no2)n1 (configuration not stated),45.9%
6,c1cnc(N2CCCC3(CCN(CC4CC4)C3)C2)nc1 (configuration not stated),43.9%
7,Cc1cc(CN(C)C(=O)NCC(C)N2CCc3ccccc32)no1 (configuration not stated),15.6%
8,c1cncc(-c2ccc3c(c2)C2(CCNCC2)CC3)c1,27.5%
9,COCCNC(=O)C[C@@H]1COC[C@H]2CN(Cc3cccnc3)C[C@@H]12,40.5%
10,Cc1nc(C)c(C(=O)N2CCCC2c2nc(O)cc(C(C)C)n2)s1 (configuration not stated),13.5%
11,Cc1nccn1-c1ccc(CNS(=O)(=O)N2CCCC(C)C2)cn1 (configuration not stated),37.7%
12,CN(C)C(=O)CN1C[C@H]2CC[C@@H](C1)N(Cc1c(F)cccc1Cl)C2,29.8%
13,O=C(NC1CCCN(Cc2c(F)cccc2F)C1)c1cc[nH]n1 (configuration not stated),32.2%
14,CCOc1ccc(NC(=O)N2CCOC(C(N)=O)C2)cc1C (configuration not stated),-5.08%
15,CCN1CC2(CC1=O)CN(C(=O)c1ccco1)CCN(C(=O)N(C)C)C2 (configuration not stated),5.14%
16,CC(C#N)CN(C)C(=O)CCNC(=O)C(C)(C)C (configuration not stated),-6.91%
17,O=C(CCO)N1CC[C@@H]2CN(C(=O)c3ccco3)CCO[C@@H]2C1,80%
18,Cn1c2ncccc2c(=O)n1CC(=O)Nc1ccc(F)c(F)c1,41.8%
19,O=C1CC2(CCN(Cc3ccc4cccc(O)c4n3)CC2)CN1,58.6%
20,O=C(Cn1ccc2ccc(Br)cc21)NC[C@@H]1CCCN2CCCC[C@H]12,37.1%
21,CN(C)Cc1nc2c(o1)CN(C(=O)NCc1cccc(F)c1)C2,13.7%
22,c1ccc(COc2cccc(CNC3CCc4ncnn4C3)c2)cc1 (configuration not stated),33.6%

row,SMILES,INHIBITION
1,CC(O)CN1CCN(C(=O)c2cccn2Cc2ccccc2)CC1 (configuration not stated),-0.113%
2,CN(c1ccccc1)c1ccc(CC2CCCN(CCO)C2)nn1 (configuration not stated),16.5%
3,O=C(c1cnccn1)N1CCC2(CC1)CCN(Cc1ccccn1)C2=O,53.2%
4,O=C1CCC(C(=O)Nc2cnn(-c3ccccc3Br)c2)N1 (configuration not stated),47%
5,Cc1c(NC(C)C(C)C)cccc1C(=O)NCc1ccnn1C (configuration not stated),62.7%
6,O=C(Nc1ccccc1F)c1nn(C2CCS(=O)(=O)C2)c2c1CCCC2 (configuration not stated),85.5%
7,Cc1noc(CCNC(=O)NCC(=O)NCc2ccccc2)n1,-176%
8,CCNc1nnc(SCc2nnc(C(C)(C)C)o2)s1,-7.93%
9,CN(CCO)C[C@@H]1CN(C(=O)c2cccc(OC(F)F)c2)C[C@@H]1CO,3.19%
10,CN(Cc1ccco1)[C@@H]1CN(Cc2ccncc2)C[C@@H]2CCCO[C@@H]21,23.5%
11,O=C1C[C@H]2[C@@H](CCN2C(=O)Cc2cccs2)N1Cc1cccnc1,24.9%
12,c1ccc2sc(N3CCOC(Cn4cccn4)C3)nc2c1 (configuration not stated),26.3%
13,COC(=O)c1cc(OC)ccc1NCC(=O)NCC(=O)N1CCCC1,2.03%
14,Cc1ncnc2c1CCN(C(=O)c1ccncc1F)CC2,68.4%
15,N#CC1Sc2nnc(-c3ccccc3F)n2N=C1N (configuration not stated),11.6%
16,CCS(=O)(=O)CCN(C)Cc1cc(C)ccc1OC,21.1%
17,CN1C(=O)CC[C@@H]2N(C(=O)CCc3cccnc3)CCCC[C@@]21C,44.3%
18,NC(=O)CN1CC[C@@]2(O)CCCC[C@H]2[C@@H]1c1ccc2c(c1)OCO2,17.6%
19,CC(C(=O)NCc1ccc(N2CCCCCC2)nc1)n1cncn1 (configuration not stated),31.2%
20,COc1cccc2ccn(CCC(=O)N3CCCC(C(=O)O)C3)c12 (configuration not stated),-19.7%
21,Cc1cccc(OCCNC(=O)CN2CCCC2c2noc(C)n2)c1 (configuration not stated),6.905%
22,COCC1CC2(CCN(Cc3ccncc3)CC2)CN1C(C)C (configuration not stated),12.6%

row,SMILES,INHIBITION
1,CCS(=O)(=O)N1C[C@@H](O)[C@H](N(C)Cc2ccc(F)cc2)C1,11.94%
2,CN(C(=O)CNc1ccc(C#N)cc1)C1CCN(c2ccccn2)CC1,11.2%
3,CCn1cc(CN2CCC(CN3CCCCC3)CC2)cc1C#N,6.88%
4,Cc1cccc2sc(NC(=O)CN3CCCC(O)(CO)C3)nc12 (configuration not stated),74.5%
5,c1cnnc(N2CCCC2CNc2ncnc3c2CCC3)c1 (configuration not stated),-24.2%
6,CCN(CC)C(=O)CSc1nc2cc(C)nc-2c(O)n1Cc1ccco1,26.7%
7,CN1CCN(c2ccc(NC(=O)c3ccccn3)c(C(F)(F)F)c2)CC1,-78.3%
8,Cc1ocnc1C(=O)N(C)[C@@H]1CC[C@@H](Oc2ccccc2)[C@@H]1O,16.2%
9,COc1cc(CN(C)Cc2ccncc2)c(SC)cc1OC,39.3%
10,O=C(c1cc(C2CC2)[nH]n1)N1CCN(Cc2ccc3c(c2)OCO3)CC1,9.54%
11,Cc1cnc(NC(=O)CSC2CCc3ccccc3NC2=O)s1 (configuration not stated),54.6%
12,CCOC(=O)N1CC(=O)N(CCc2ccccc2)CC(O)C1 (configuration not stated),28.3%
13,Cc1nc(C)n(CC2CCCN2CCOc2cccc(F)c2)n1 (configuration not stated),37.9%
14,C[C@H]1C(=O)NC[C@H]2CN(Cc3cccc(F)c3)C[C@H]21,23.5%
15,O[C@@H]1Cc2ccccc2[C@@H]1Nc1ncccc1F,18%
16,CCSc1ccc(C(C)NC(=O)CNS(C)(=O)=O)cc1 (configuration not stated),51.7%
17,Cc1cc(C2CCCN(S(=O)(=O)N(C)C)C2)ccn1 (configuration not stated),-20.6%
18,Cn1ccnc1CNC(=O)c1cnc(C2CCNCC2)cn1,33%
19,COC(=O)CN(C(=O)c1ccc(-n2ccnc2)cc1)C1CCCC1,0.566%
20,Cc1noc(C)c1CN1CCCC2(CCN(C(=O)N3CCOCC3)C2)C1 (configuration not stated),26%
21,Cc1ccc2nc(C3CCCN(CC(C)C)C3)nc(O)c2c1 (configuration not stated),13.5%
22,COCC(=O)Nc1ccc2c(c1)C1(CCOCC1)CN2CCF,-4.08%

row,SMILES,INHIBITION
1,Cc1ccc(NC(=O)NCC2(N3CCOCC3)CCSC2)c(C)c1 (configuration not stated),74.2%
2,CNC(=O)COC1COC2(CCN(c3ccc(C#N)cc3)CC2)C1 (configuration not stated),64.9%
3,Cn1nc(C(=O)NC2(c3ccc(Cl)cc3)CCCC2)ccc1=O,6.67%
4,O=C(N1CCOCC1)N1C2CCC(O)(CC2)C1CN1CCOCC1 (configuration not stated),44.2%
5,CC(C)N(CC(=O)Nc1ccc(Br)cc1Cl)Cc1cccnc1,73.2%
6,Cc1nc(C(=O)N2CCOCC2)cc(N2CCC(C(N)=O)CC2)n1,56.1%
7,Cc1nn(CCO)c(C)c1CNC1CCCCc2ccccc21 (configuration not stated),17.8%
8,Cc1cc(C)n(CCNC(=O)c2cc(C3CC3)n[nH]2)n1,20.8%
9,CN(C)c1cc(C(=O)N2CCCCC2Cn2cccn2)ccn1 (configuration not stated),17.5%
10,COc1c(CNCc2ccnc(N3CCOCC3)c2)c(C)nn1C,19.4%
11,Cc1cc2nc(SCC(=O)N3CCCC3)n(C(C)C)c(=O)c2[nH]1,-19.7%
12,O=C(c1ccncc1)N1CCCC1c1cccc(Br)c1 (configuration not stated),15.1%
13,Cc1nn(CC(=O)NCCc2ccncc2)c(=O)n1Cc1ccccc1,-45%
14,CC(C)c1ccc(OCCNC(=O)CN2CCN(C)CC2C)cc1 (configuration not stated),32.7%
15,Cc1cccc(N2CCC3(CCCN(C(=O)c4cccnc4)C3)CC2)n1,-1.26%
16,CS(=O)(=O)N1C[C@H](C(=O)Nc2cnccn2)C[C@H]2OCC[C@H]21,61.5%
17,O=C1OCCN1Cc1nc(C2(c3ccc(F)cc3)CCOC2)no1 (configuration not stated),-73.4%
18,Cc1cc2n(n1)CC(CNCc1cnn(C)c1)CN2 (configuration not stated),33.7%
19,O=C(CN1CCSC(c2ccccc2)C1)NCc1ccccn1 (configuration not stated),31.9%
20,O=C1CN(C(=O)CCn2c(C(F)(F)F)cc3cccnc32)CCN1,25.6%
21,Cc1ccc2nc(-c3cnc(N)nc3)c(C)c(C(=O)N(C)C)c2c1,50.5%
22,CC(C)NC(=O)Nc1cccc2c1CCN(S(C)(=O)=O)C2,45.7%

row,SMILES,INHIBITION
1,Cn1cc(N2CC3(COCCN(Cc4ccsc4)C3)OCC2=O)cn1 (configuration not stated),18.2%
2,COCC1CN(Cc2ccc(C)o2)Cc2nnn(CC3CC3)c21 (configuration not stated),-8.19%
3,Cc1c(OCC(=O)NCc2ccccc2)c(=O)ccn1C,57.3%
4,COCCN(C)C(=O)Nc1cc2c(cc1SC)OCCO2,-34%
5,O=C(NCC1CC1)[C@@H]1CC[C@@H]2[C@@H](CCN2Cc2ccc(F)c(F)c2)O1,32.2%
6,O=C(NC1CC2(CCN(CCO)CC2)c2ccccc21)c1ccno1 (configuration not stated),49.7%
7,c1ccc(OC2COC3(CCN(Cc4ccccn4)CC3)C2)cc1 (configuration not stated),81.2%
8,O=C1NCC[C@]12CN(Cc1nccs1)C[C@H]2c1ccccc1,45.8%
9,COCC(=O)N1CCN(Cc2csc(-c3ncccn3)n2)CC1,38.9%
10,CNC(=O)C1CN(c2ccc(F)cc2)CCN1 (configuration not stated),41.5%
11,Cc1nn(C)c2nc3c(c(C(=O)/N=c4\[nH]nc(C(C)C)s4)c12)CCC3,7.83%
12,Cc1cccc(C(=O)Nc2cccc3c2CCCC3)n1,-45.5%
13,NC(=O)C1(c2cnccn2)CCCN1Cc1ccncc1 (configuration not stated),72.3%
14,Cc1cc2n(n1)CC(CNCc1cnn(-c3ccccc3)c1)CN2 (configuration not stated),15.5%
15,CC(C)SCC(=O)N1CCCn2nc(C(=O)Nc3ccccc3)cc2C1,-59.9%
16,c1csc(NCc2n[nH]c3c2CCN(CC2CC2)C3)n1,41.2%
17,Cn1cc(CN2CCCC3(CCN(C(=O)c4cnccn4)C3)C2)cn1 (configuration not stated),49.7%
18,CC(=O)N1CCC(n2nccc2-c2cnc(N(C)CCO)nc2)CC1,11.5%
19,CCn1c(C)cc(C(=O)N2C[C@@H](C(=O)O)[C@H](c3ccccc3)C2)c1C,35.8%
